# PubChem BioAssay (NCI)
# About 83,000 compounds went through this panel and 20% of them were active in at least one assay; those are over-represented in the sample as a whole.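 Testing used 96-well plates and a 48-hour single-concentration exposure. Example: -40 means 40% of the starting cells died.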 Values without a mark were called inactive. The source made the active and inactive calls. How the source made its calls: active means growth percent below 10; inactive means the rest.
# Columns and labels:
# Test in all cases: NCI-60 one-dose screen, 48 h (100 = growth as untreated, 0 = no growth, -100 = all killed)
# Details in all cases: 10 µM unless noted
# NCI-H23 lung = tested on: NCI-H23 lung
# NCI-H226 lung = tested on: NCI-H226 lung
# NCI-H322M lung = tested on: NCI-H322M lung
# HOP-62 NSCLC = tested on: HOP-62 NSCLC
# NCI-H460 lung = tested on: NCI-H460 lung
# HOP-92 NSCLC = tested on: HOP-92 NSCLC
# NCI-H522 lung = tested on: NCI-H522 lung
# A549/ATCC NSCLC = tested on: A549/ATCC NSCLC
# 786-0 renal = tested on: 786-0 renal
# DU-145 prostate = tested on: DU-145 prostate
# K-562 leukemia = tested on: K-562 leukemia
# MALME-3M melanoma = tested on: MALME-3M melanoma
# MDA-MB-231 breast = tested on: MDA-MB-231 breast
# RXF 393 renal = tested on: RXF 393 renal
# SF-268 CNS = tested on: SF-268 CNS
# SF-295 CNS = tested on: SF-295 CNS
# SF-539 CNS = tested on: SF-539 CNS
# UACC-257 melanoma = tested on: UACC-257 melanoma
# M14 melanoma = tested on: M14 melanoma
Structure (SMILES),growth (NCI-H23 lung),growth (NCI-H226 lung),growth (NCI-H322M lung),growth (HOP-62 NSCLC),growth (NCI-H460 lung),growth (HOP-92 NSCLC),growth (NCI-H522 lung),growth (A549/ATCC NSCLC),growth (786-0 renal),growth (DU-145 prostate),growth (K-562 leukemia),growth (MALME-3M melanoma),growth (MDA-MB-231 breast),growth (RXF 393 renal),growth (SF-268 CNS),growth (SF-295 CNS),growth (SF-539 CNS),growth (UACC-257 melanoma),growth (M14 melanoma)
CNC(=O)c1cc(Oc2ccc3nc(Nc4cc(Cl)cc(Cl)c4)ccc3c2)ccn1,70.6%,81.9%,82.9%,72.1%,66.9%,67.6%,29.6%,49.3%,82.6%,78%,19.1%,64.7%,34.6%,92.4%,59.8%,47.1%,75.3%,53.2%,38.5%
NC(=O)c1c(NC(=O)c2ccccn2)sc2c1CCC(=O)C2,17.2%,70.7%,94.3%,81%,71.2%,15.9%,-13.5% (active),60.6%,89.4%,91.5%,10.1%,49.4%,7.89% (active),21.5%,21%,66.3%,1.9% (active),46.9%,22.5%
CN1C[C@@H](c2ccc(Cl)cc2)[C@]2(NC(=S)N(c3ccccc3)C2=O)[C@@]12C(=O)NC1C=CC(Br)=C[C@H]12 (stereo partly specified),76.1%,66%,77.4%,79.5%,65.5%,19.7%,49.3%,56.9%,54.3%,85%,34.8%,108%,60.8%,68.4%,58.1%,80.6%,84.8%,71.4%,39.4%
CC(C)(C)Nc1c(-c2c3ccccc3cc3ccccc23)nc2ccccn12,77.4%,83.9%,71.2%,65.1%,77%,45%,59.1%,49.4%,72%,92.7%,42%,80.6%,80.7%,82.4%,82.9%,69.7%,78.2%,75.5%,70.3%
O=C(/C=C/C12c3ccccc3C(c3ccccc31)C1C(=O)N(c3ccccc3)C(=O)C12)c1ccc(Cl)cc1 (stereo unspecified),17.2%,-10% (active),35.3%,23.5%,-17.5% (active),39.1%,10.1%,25.1%,8.93% (active),21.8%,18.2%,-32.7% (active),-11.8% (active),-71.2% (active),43%,6.27% (active),0.701% (active),20.2%,30%
CC(=O)c1cc2c(o1)C(=O)c1ccccc1C2=O,-33.2% (active),-59.1% (active),-92.7% (active),-57.9% (active),-71.8% (active),-9.05% (active),-56.8% (active),-44.4% (active),-93.4% (active),-97.8% (active),-24.9% (active),-97.9% (active),-21.5% (active),-93.8% (active),-62.6% (active),-93.4% (active),-98.5% (active),-88.5% (active),-88.4% (active)
CCCCCOC(=O)c1cccc(NC(=O)CN(CC)CC)c1,102%,96.7%,97.6%,86.8%,111%,75.6%,62%,95.7%,81.2%,104%,103%,94.8%,117%,106%,104%,96.1%,98.6%,105%,86.9%
COc1ccc(C2CC(c3cnccn3)=NN2)cc1OC (stereo unspecified),101%,98.8%,90.9%,111%,108%,68.3%,67%,90.4%,92%,104%,60.9%,95.4%,106%,100%,103%,104%,111%,106%,89.5%
COc1ccc(/C=N/NC(=O)Cn2c(-c3ccc(S(C)(=O)=O)cc3)nc3cc(Cl)ccc32)cc1,29.9%,57.1%,51.4%,30.5%,7.74% (active),49.3%,2.78% (active),17.4%,39.2%,14.2%,6.93% (active),65.8%,12.9%,14.9%,45.2%,13.4%,-14.1% (active),64.4%,13.5%
Oc1[nH]c2ccccc2c1/C=c1/cc2c(c(-c3ccc(F)cc3)n1)=Nc1ccccc1-2,-5.74% (active),19.4%,58.7%,-47.3% (active),-23.6% (active),-17.9% (active),-58% (active),-33.7% (active),-76.8% (active),9.34% (active),2.88% (active),-54.5% (active),-4.54% (active),-57.1% (active),15.4%,-19.1% (active),-65.6% (active),20.9%,-36.8% (active)
Cc1cc(N(CCCNc2ccnc3cc(Cl)ccc23)Cc2ccccn2)nc(N2CCCC2)n1,78.3%,89.6%,75.9%,68.4%,66.4%,59.7%,88%,70.8%,73.5%,91.2%,9.27% (active),70.9%,56.2%,54.9%,67.3%,75.5%,52.3%,81.6%,93.7%
C=C1c2c(C)nn(-c3ccc(O)cc3)c2N(C)C23C[C@@H]1C1(C)c4c(C)nn(-c5ccc(O)cc5)c4N(C)C(C)(C[C@H]12)C3 (stereo partly specified),50.4%,11.8%,59.4%,37%,20.1%,7.18% (active),20.7%,31.3%,34.3%,45%,18.1%,58.7%,14.8%,19.9%,48%,26.9%,23.7%,29.1%,15.5%
O=c1cc(-c2ccc(OCc3ccccc3)cc2)oc2c(I)c(OCc3ccccc3)cc(OCc3ccccc3)c12,103%,90%,96.6%,125%,99.2%,108%,91.5%,96.4%,96.8%,105%,84.3%,107%,110%,139%,99%,99%,100%,95.9%,95.6%
O=C(NCCN1CCC(O)CC1)c1cc2c(o1)C(=O)c1ccccc1C2=O,-50.9% (active),-77.5% (active),-98.6% (active),-66.6% (active),-75.9% (active),-67.4% (active),-56.3% (active),-57.7% (active),-78.3% (active),-97.6% (active),2.8% (active),-99.2% (active),-24.6% (active),-99% (active),-54.8% (active),-96.2% (active),-97.5% (active),-86.9% (active),-85.3% (active)
C=C1C(=O)O[C@H]2[C@H]1CC/C(Cn1cc(CNCCc3c[nH]c4ccccc34)nn1)=C\CC[C@@]1(C)O[C@@H]21,95%,101%,86.8%,86.3%,104%,61.6%,3.17% (active),95.7%,99.1%,104%,32%,76%,92.4%,85.4%,95.8%,102%,81.1%,77.4%,84.3%
COc1ccc(O)c(-c2cc(-c3ccccc3)c(C#N)c(=O)[nH]2)c1,84.1%,88.5%,96.4%,85.5%,92.5%,61.5%,65.6%,84.1%,85.4%,102%,68.9%,112%,89.9%,104%,103%,95.2%,98.1%,85%,94.9%
CN(C)c1ccc(/C=C2\C=C(c3ccccc3)N(CCc3ccccc3)C2=O)cc1,64.2%,52.8%,71.9%,-14% (active),23.6%,51.2%,50.6%,34.8%,48.9%,60.4%,90.6%,57.7%,84.6%,81.4%,43.8%,53.9%,61.6%,76.8%,51.7%
c1ccc2c(c1)nc(-n1ccnc1)c1nc3ccccc3n12,65.8%,65.7%,71.9%,47.9%,40.7%,80.9%,26.9%,54.3%,73.1%,76.9%,88.1%,92.9%,72.3%,64.9%,37.9%,83.7%,66%,82.3%,93.1%
O=C1C2=C(CCN(Cc3ccccc3)C2)N2CCN=C2N1Cc1ccc(F)cc1F,32.2%,29%,45.4%,33.6%,15.5%,41.9%,24.2%,26.7%,55.2%,32.6%,33.1%,41.5%,20.4%,55%,40.2%,5.35% (active),40.1%,13.6%,35.9%
O=C(CCl)N1c2cccc3cccc(c23)N(C(=O)CCl)C1c1cn(-c2ccccc2)nc1-c1cccc([N+](=O)[O-])c1,90.1%,98.8%,104%,94.5%,103%,117%,77.1%,107%,95.5%,98%,33.3%,108%,85.7%,99.9%,99.4%,103%,96.5%,103%,84.8%
N#C/C(=C\c1ccc(Br)cc1)n1nnc2cc(Cl)c(Cl)cc21,32.3%,36.3%,56.7%,53.1%,56.7%,33.2%,6.95% (active),67.4%,43.8%,34%,8.99% (active),67.5%,33%,-6.31% (active),59.2%,65.8%,49.8%,52.4%,31.3%
CSc1ncc(C)c(Nc2ccc(Cl)cc2)n1,99.6%,104%,106%,111%,103%,73.6%,80.1%,96.4%,91.9%,102%,94%,122%,110%,114%,99.9%,96%,118%,127%,112%
COC(=O)CCCNC(=O)C(=O)c1c(O)c(O)c(C(C)C)c2cc(C)c(-c3c(C)cc4c(C(C)C)c(O)c(O)c(C(=O)C(=O)NCCCC(=O)OC)c4c3O)c(O)c12,11.8%,-17.2% (active),29.6%,13%,0.963% (active),-0.407% (active),-38.9% (active),-6.82% (active),4.56% (active),-0.703% (active),6.26% (active),19.7%,-16.3% (active),-6.97% (active),8.13% (active),-7.03% (active),-1.93% (active),-21.5% (active),-20.7% (active)
CC(=O)Nc1nccs1,95%,100%,88.2%,95.6%,98.8%,89.1%,87%,99.3%,107%,107%,110%,76.8%,103%,98.6%,99.9%,101%,97%,94.2%,112%
